According to PubChem BioAssay (EPA / NIEHS):
Inconclusive results are not listed. Active and inactive are the calls of the source. How the source made its calls: active means hit-call score of the fitted dose curve at least 0.9, where 1 is the maximum; inconclusive means response in the unintended direction; inactive means score below 0.9.

Each compound was assayed against human Retinoic Acid Receptor beta (RARb), RARB (gene 5915) (UniProt P10826) (assay: ATG_RARb_TRANS: Attagene TRANS-FACTORIAL HepG2 Assay for human Retinoic Acid Receptor beta (AID 2283004)).
Chain of human Retinoic Acid Receptor beta (RARb), RARB (gene 5915) (P10826 whole entry, looked up): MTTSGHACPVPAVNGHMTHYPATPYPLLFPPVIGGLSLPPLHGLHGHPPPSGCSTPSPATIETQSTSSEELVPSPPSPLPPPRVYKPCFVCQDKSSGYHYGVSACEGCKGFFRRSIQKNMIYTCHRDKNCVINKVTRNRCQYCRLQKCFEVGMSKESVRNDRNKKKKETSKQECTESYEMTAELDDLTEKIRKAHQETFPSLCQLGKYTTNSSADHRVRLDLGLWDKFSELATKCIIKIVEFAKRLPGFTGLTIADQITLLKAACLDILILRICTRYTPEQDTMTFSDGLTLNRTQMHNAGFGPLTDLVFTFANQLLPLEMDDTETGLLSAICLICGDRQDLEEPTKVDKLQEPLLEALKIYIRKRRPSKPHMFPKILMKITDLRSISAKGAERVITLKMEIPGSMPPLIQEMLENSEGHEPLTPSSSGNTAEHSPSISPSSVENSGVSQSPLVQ
Protocol: ATG_TRANS is a cell-based, multiplexed-readout assay that uses HepG2, a human liver cell line, with measurements taken at 24 hours after chemical dosing in a 24-well plate.ATG_RARb_TRANS is one of 30 assay component(s) measured or calculated from the ATG_TRANS assay. It is designed to make measurements of mRNA induction, a form of inducible reporter, as detected with fluorescence intensity signals by Reverse transcription polymerase chain reaction (RT-PCR) and Capillary electrophoresis technology.Data from the assay component ATG_RARb_TRANS was analyzed into 1 assay endpoint. This assay endpoint, ATG_RARb_TRANS, was analyzed in the positive analysis fitting direction relative to DMSO as the negative control and baseline of activity. Using a type of inducible reporter, measures of mRNA for gain-of-signal activity can be used to understand the reporter gene at the transcription factor-level as they relate to the gene RARB. Furthermore, this assay endpoint can be referred to as a primary readout, because this assay has produced multiple assay endpoints where this one serves a reporter gene function. To generalize the intended target to other relatable targets, this assay endpoint is annotated to the nuclear receptor intended target family, where the subfamily is non-steroidal.
Human liver HepG2 cells are transiently transfected with multiple reporter transcription units (MRTUs) in 6-well plates using FuGene 6 reagent (Roche; 3 ml FuGene/1 mg DNA). The MRTU constructs are regulated by a cis-regulating element (promoter). […] A major difference between the CIS and TRANS system is that in CIS activities of endogenous TFs are measured, whereas the TRANS assay evaluates changes in activities of exogenous, chimeric NR-Gal4 proteins. […] At the end of 24 hour incubation, total RNA was isolated using TriZol reagent (Invitrogen). The isolated RNA is then reverse-transcribed using oligo(dT) primer and Mo-MLV reverse transcriptase (Invitrogen) with DNAse I (Ambion) treatment for 30 min. The one-tenth of the produced cDNA was amplified by PCR using Taq DNA polymerase (Invitrogen) and two reporter sequence-specific primers. The PCR products were fluorescently labeled by primer extension with 6-arboxyfluorescein (6-FAM) 5'-labeled reporter sequence-specific primer (2 min at 95 C, 20 s at 68 C and 10 min at 72 C) and these products were digested with 5U of HpaI (New England Biolabs) for 2h at 37 C. The fragments were purified using Qiaquick PCR columns (Qiagen), analyzed on an ABI 3130xL genetic analyzer (Applied Biosystems) with peak positions identified by using a set of X-rhodamine (ROX)-labeled MapMarker1000 molecular weight standards (BioVentures). The raw capillary electrophoresis data was processed using Attagraph software (Attagene).

| SMILES | outcome |
| --- | --- |
| CCNc1nc(NC(C)(C)C)nc(OC)n1 | inactive |
| CCN(CC)c1cccc(C)c1 | inactive |
| CCCCCCCCCCCC(C)=O | inactive |
| CCCCNC(=S)NCCCC | inactive |
| CN(C)c1ccc2nc3ccc(=[N+](C)C)cc-3sc2c1 | inactive |
| CC(C)=NNC(N)=S | inactive |
| COc1ccc(-c2coc3cc(O)cc(O)c3c2=O)cc1 | inactive |
| CCCCCCOC(=O)CCCCC(=O)OCCCCCC | inactive |
| CCOB(OCC)OCC | inactive |
| Nc1ccc(C(=O)O)cc1 | inactive |
| O=c1c(O)c(-c2ccc(O)cc2O)oc2cc(O)cc(O)c12 | inactive |
| O=C(OCCc1ccccc1)c1ccccc1 | inactive |
| CO[Si](C)(C)OC | inactive |
| c1ccc(Nc2cccc3ccccc23)cc1 | inactive |
| CCCCC(=O)O | inactive |
| NC(=O)Nc1ccccc1 | inactive |
| CCCCCCC=O | inactive |
| CCC[Si](OC)(OC)OC | inactive |
| CC1C(C)(C)C2=C(C(=O)CCC2)C1(C)C (stereo not given) | inactive |
| CCCCC(CC)COC(=O)/C=C/c1ccc(OC)cc1 (stereo not given) | inactive |

| SMILES | outcome |
| --- | --- |
| CCCCCCCOC(=O)c1ccc(O)cc1 | inactive |
| CC1=CC(C)C(C=O)CC1 (stereo not given) | inactive |
| CCCCCCCCCCCCCC(=O)OC(C)C | inactive |
| O=C(Cl)c1ccc(C(=O)Cl)cc1 | inactive |
| C=C(C)C(=O)OCCOC(=O)C(=C)C | inactive |
| CC(=O)C(C)C | inactive |
| CC(=O)CCC=C(C)C | inactive |
| C=CC(C)(O)CC/C=C(\C)CC (stereo not given) | inactive |
| CC12CCC(CC1)C(C)(C)O2 | inactive |
| CC(c1cc(C(C)(C)C)cc(C(C)(C)C)c1O)c1cc(C(C)(C)C)cc(C(C)(C)C)c1O | inactive |
| C=Cc1ccc(OC(C)=O)cc1 | inactive |
| CC(C)CO | inactive |
| CCCC1CCCC(=O)O1 (stereo not given) | inactive |
| Nc1ccc(Cl)c(N)c1 | inactive |
| CCCCC1C(=O)N(c2ccccc2)N(c2ccccc2)C1=O | inactive |
| CCC(C)N (stereo not given) | inactive |
| CC(C)(CO)COC(=O)C(C)(C)CO | inactive |
| CCOC(=O)c1ccccc1C | inactive |
| CC(C)c1ccc2ncccc2c1 | inactive |
| CC(=O)OCCc1ccccc1 | inactive |
